Giardia FBPA inh: inhibitors of Giardia lamblia fructose-1,6-bisphosphate aldolase | A8B2U2 | purified Giardia FBPA | Potency, µM (doses to about 59.6 µM), hits mostly inhibitors | 290,000 tested, 0.71% active | AID 2451; also: nearly all actives have a fitted effect of over 55% in size
Target sequence (A8B2U2 whole entry, looked up): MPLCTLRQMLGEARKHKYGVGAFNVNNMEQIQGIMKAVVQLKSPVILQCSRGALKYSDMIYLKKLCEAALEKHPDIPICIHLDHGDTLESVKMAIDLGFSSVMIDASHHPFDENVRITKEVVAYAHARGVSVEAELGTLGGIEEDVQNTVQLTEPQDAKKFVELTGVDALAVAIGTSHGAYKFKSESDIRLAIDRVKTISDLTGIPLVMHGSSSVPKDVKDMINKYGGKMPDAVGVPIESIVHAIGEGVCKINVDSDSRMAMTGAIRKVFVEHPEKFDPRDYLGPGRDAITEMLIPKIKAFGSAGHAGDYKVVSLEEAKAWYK
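40 nM FBPA preincubated 10 min at RT with compound (up to 57.5 uM final), then substrate plus GAPDH/TPI/NAD/arsenate coupling and diaphorase/resazurin added. Fluorescence read after 20 min at RT, 525/598 nm.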
CHX counter: counter-screen hit for Shiga toxin inhibitors, cycloheximide; 300,000 tested, 12% active; AID 2314; cell reporter, cycloheximide protein synthesis inhibition counterscreen; max response, %; in the data active = max response mostly above about 13%, no sharp cut-off; inactive = mostly below about 14%; also: read at 38.3 µM for the half of the compounds with a filed dose
Pf growth 96h: P. falciparum growth inhibition at 96 hour, primary screen for plastid delayed-death inhibitors; P. falciparum luciferase reporter growth, 96 h; Potency, µM (doses to about 28.7 µM), actives largely listed as inhibitors; 320,000 tested, 6.9% active; AID 504834
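Delayed-death screen, second-generation endpoint: infected erythrocytes, 2% hematocrit, 0.05% parasitemia final; 96 hours at 37 C, 5% CO2; luciferase detection reagent; luminescence decrease equals reduced growth.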
Shiga inhibitor: inhibitors of Shiga toxin in Vero cells; Vero cells, Shiga toxin protein synthesis inhibition reporter; inhibition, % at 38.7 µM; 290,000 tested, 9.2% active; in the data active = inhibition mostly above about 28%, no sharp cut-off; inactive = mostly below about 43%
Pf growth 48h: inhibits P. falciparum growth in the first generation, 48 h. AID 504832. P. falciparum luciferase growth in erythrocytes, 48 h. 310,000 tested, 5.9% active. Potency, µM (titrated, usually from 28.7 µM), actives largely listed as inhibitors
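Luciferase-expressing parasites in RBCs, 2% Hct / 0.1% parasitemia final; RPMI 1640 + 0.5% Albumax; 37 C, 5% CO2, one generation; luminescence read-out, lower signal = inhibition.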
NS1 inh: inhibitors of influenza NS1 protein function; Potency, µM (doses to about 46.1 µM); 270,000 tested, 0.4% active; AID 2326; calls by dose curve; also: actives are rising curves; nearly all actives have a fitted effect of over 50% in size
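OD600 was taken as the measure of yeast growth restored by compound in an NS1-expressing S. cerevisiae strain. Cells had been washed out of glucose medium and diluted 1:100 into galactose -URA medium, pH 6.0.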
Hits are given with their value; i = inactive; ? = inconclusive; nt = no result given; [ ] = remark or other dose. Hits are enriched below; roughly 21% of the tested compounds scored in any of these assays. Unless noted, calls follow the shape of the dose curve; as a rule, active = well fitted curve in the direction sought with a large enough effect; inconclusive = small, poorly fitted or top-dose-only effect, or another doubt; inactive = no such curve, though single readings can be large; an effect the other way counts as inactive or inconclusive.

SMILES	Giardia FBPA inh	CHX counter	Pf growth 96h	Shiga inhibitor	Pf growth 48h	NS1 inh
O=C(COc1cccnc1[N+](=O)[O-])NCc1ccco1	i	i	i	i	i	i
CN(Cc1ccccc1)c1nc(CN2CCOCC2)nc2scc(-c3ccccc3)c12	i	i	?	i	?	i
Nc1nonc1-c1nc2ccccc2n1CC(=O)NC1CCCC1	i	i	10µM	i	i	i
Nc1nonc1C(=O)N/N=C/c1ccc([N+](=O)[O-])o1	?	44	?	76	?	nt
CC12CCC(=O)N1C(C(=O)N1CCN(c3cccc(Cl)c3)CC1)CS2 (stereo not given)	nt	nt	?	nt	i	nt
Nc1nc(NCCO)nc(N2CCCCCC2)c1[N+](=O)[O-]	i	i	i	i	i	i
Cc1sc2ncnc(N3CCN(Cc4ccccc4)CC3)c2c1-c1ccc(F)cc1	i	i	13µM	i	13µM	i
O=C(/C=C/c1c(F)cccc1Cl)N1CCc2ccccc2C1	i	14	?	nt	i	i
c1ccc(CN2OCC3Cn4c(nc5ccccc54)C32)cc1 (stereo not given)	i	i	i	i	i	i
CC1CCCC(NC(=O)CSc2ncccn2)C1C (stereo not given)	nt	nt	i	nt	i	nt
CCOC(=O)c1cnc(SCCc2ccccc2)nc1N	nt	35.2	i	97.0	i	i
CN(C)CCCN(C(=O)c1sc2ccccc2c1Cl)c1nc2ccc(F)cc2s1	i	37	i	79	i	i
CC/C=C\C/C=C\C/C=C\C/C=C\C/C=C\CCCC(=O)O	i	nt	i	nt	i	nt
Fc1ccc(COc2ccc(Br)cc2CNCc2ccncc2)cc1	i	i	?	i	8.3µM	i
CC(=O)Nc1ccc(NC(=O)CSc2ncc(C(=O)Nc3ccc(F)cc3)c(=O)n2C)cc1	nt	nt	i	nt	i	nt
NS(=O)(=O)c1ccc(NC(=O)c2cc(-c3ccccc3O)n[nH]2)cc1	i	i	?	i	?	i
COCCn1c(SCc2cccnc2)nnc1-c1ccco1	i	i	9.28µM	i	i	i
COc1ccc(Cc2nc3ccc(C(=O)NCc4cc(C)no4)cc3o2)cc1	i	56.7	i	65.7	?	i
NC1=NC(=Nc2ccc(Cl)cc2)c2ccccc21	i	47	i	i	i	i
CCc1ccc2c(c1)C(=O)C[C@]1(CCC[C@H](C)C1)O2	nt	nt	i	nt	?	nt
NC(=O)NC(Cc1ccccc1)C(=O)NCCCSc1ccccc1 (stereo not given)	i	i	i	i	i	i
CC(=O)Nc1sc(N/N=C/c2ccc(O)cc2)nc1-c1ccc(C)cc1	i	i	?	i	?	i
Cc1ccc(Nc2nc(-c3sc(C)nc3C)cs2)cc1	i	25	?	58	i	i
C[C@H]1Cc2c(-c3ccccc3)nc3c(c2CO1)CN(C(=O)C1CCCCC1)CC3	i[12.9 µM]	nt	nt	nt	nt	nt
Cc1ccc(NC(=O)c2csnn2)c(C)c1	i	22	i	i	i	i
SMILES	Giardia FBPA inh	CHX counter	Pf growth 96h	Shiga inhibitor	Pf growth 48h	NS1 inh
CCc1ccc2nc(N(CCCN(C)C)C(=O)c3ccc(C(=O)c4ccccc4)cc3)sc2c1	nt	i	15µM	i	?	i
CCc1ccc(C2CC(c3ccccc3)Nc3nc(N)nn32)cc1 (stereo not given)	i	i	1.9µM	i	i	i
CC(Oc1ccc(F)cc1F)C(=O)NNC(=S)NCC1CCCO1 (stereo not given)	nt	i	?	i	?	i
Nc1ccc2oc(-c3ccc4nc[nH]c4c3)nc2c1	i	16	?	i	i	i
c1coc(Cn2c(SCc3nc4ccccc4[nH]3)nnc2-c2cccs2)c1	i	i	10.4µM	i	i	i
O=C(Cc1c(F)cccc1Cl)Nc1ccccn1	i	i	?	36.7	i	i
Cc1ccc(S(=O)(=O)N2[C@@H](c3cccc(Cl)c3)C(C(=O)O)=CC[C@H]2c2ccc(C(C)C)cc2)cc1	nt	nt	i	nt	i	nt
COc1cccc(N(C(=O)Cn2nnc(-c3cccs3)n2)C(C(=O)NC2CCCCC2)c2ccncc2)c1 (stereo not given)	i	i	?	i	i	i
COc1ccc(Nc2oc(COc3ccc(C)cc3)nc2C#N)cc1	i	i	i	41	?	i
CCc1cc2c(=O)oc(-c3ccccc3F)nc2s1	i	14.4	i	nt	i	i
Cc1ccc2c(cnn2C(=O)CCC(=O)NCc2cccc(Br)c2)c1	i	i	2.6µM	i	i	i
Nc1nc2n(n1)C(c1ccccc1Cl)CC(c1ccc(F)cc1)N2 (stereo not given)	i	i	1.7µM	i	nt	i
O=C(c1cccc(Cl)c1)N1CCCC(c2ccc(Cl)cc2)=N1	i	i	3.7µM	i	?	i
O=C(/C(=C/c1ccc(Cl)cc1)c1nc2ccccc2[nH]1)c1cccs1	i	62.2	nt	i	1.65µM	i
CC(C)CN(C(=O)COC(=O)c1ccc(Cl)nc1)c1c(N)n(Cc2ccccc2)c(=O)[nH]c1=O	nt	nt	i	nt	i	nt
CCOC(=O)CNC(=O)c1sc2ncnc(N3CCc4ccccc4C3)c2c1C	i	i	nt	i	?	i
O=C(O)CCN=CC1=C(O)CC(c2ccccc2)CC1=O (stereo not given)	i	i	i	i	i	i
CSc1ncc(CO)n1Cc1ccccc1	i	i	?	i	i	nt
Cn1c2cc(S(C)(=O)=O)sc2c2cnn(Cc3ccccc3F)c(=O)c21	nt	i	nt	i	nt	nt
CCCCn1c(=O)[nH]c2nc3cc(N)ccc3nc2c1=O	0.141µM	79.9	?	81.0	i	?
CC(=O)Nc1cccc(-c2csc(Nc3ncccn3)n2)c1	i	43	i	91	i	i
Cc1ccc(C(=O)COC(=O)c2ccc(-c3cnc4ccccc4n3)cc2)cc1C	i	14.5	i	i	i	i
O=C(N/N=C/c1ccc([N+](=O)[O-])o1)c1ccncc1	?	i	6.6µM	i	1.9µM	i
c1ccc2c(c1)NCC1CCCN21 (stereo not given)	i	i	i	i	?	i
O=C(O)c1ccc(/C=C2\CCCc3c2nc2ccccc2c3C(=O)O)cc1	i	i	i	i	i	i
SMILES	Giardia FBPA inh	CHX counter	Pf growth 96h	Shiga inhibitor	Pf growth 48h	NS1 inh
CCOC(=O)c1oc2cc(O)c(CC)cc2c(=O)c1-c1cscn1	i	i	i	i	i	nt
Cc1nn(C)c(C)c1S(=O)(=O)N(CC(=O)NCCCN1CCC(C)CC1)c1ccc(C(C)C)cc1	nt	i	i	i	?	i
COc1cc2c(cc1NC(=S)NC(=O)c1c(OC)cccc1OC)oc1ccccc12	i	i	3.7µM	i	4.15µM	i
O=C(NCCNC(=O)c1ccccn1)c1ccc(Cl)cc1	i	i	?	i	i	i
CCNc1nc(NCc2ccccc2)nc(Oc2ccc(=O)[nH]n2)n1	i	i	i	i	1.04µM	i
COc1ccc(CC(C#N)(CO)c2nc3ccccc3[nH]2)cc1 (stereo not given)	i	i	2.3µM	i	?	i

Source: PubChem
